High-throughput results from PubChem.
aGal spleen mod = alpha-galactosidase A (human) modulation; P06280; human spleen homogenate, 4MU-alpha-Gal fluorescence, 40 min; Potency, µM (top dose mostly 80 µM), for inactives: at the highest dose activity change, negative = inhibition, most hits filed as inhibitors; 0.008% of 240,000 active;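 further: potency means the concentration at half of the fitted maximal effect; 0% = enzyme with vehicle and -100% = no enzyme basal signal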
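Spleen homogenate 1 ug + cpd (titration) + 4-MU-alpha-D-galactopyranoside 1 mM; 37C 40 min; 50 mM citrate/phosphate pH 5.0, 0.01% Tween-20; stop pH 10; fluorescence 365/440; AC50 via Hill.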
GAA glycogen = alters human alpha-glucosidase cleavage of glycogen. P10253. recombinant GAA, glycogen substrate, Amplex Red glucose oxidase fluorescence. Potency, µM (doses to about 76.4 µM), for the others: top-dose activity change, negative = inhibition, usual class: inhibitors. 0.38% of 300,000 active;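 further: potency means the concentration at half of the fitted maximal effect; 0% = full enzyme reaction and -100% = no-enzyme basal signal; the screen sought inhibitors and activators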
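qHTS, 1536-well; enzyme 4 nM final; cpd up to 77 uM; substrate bovine liver glycogen 30 ug; 50 mM citrate/phosphate pH 5.0, 0.01% Tween-20; 37 C, 40 min; Amplex Red detection 45 min RT; Hill fit → AC50.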
GAA inhib = blocks human lysosomal alpha-glucosidase; purified human GAA, 4-MU-alpha-glucoside fluorescence; Potency, µM (series often up to 76.9 µM), for the others: top-dose activity change, negative = inhibition, actives largely listed as inhibitors; 0.005% of 200,000 active;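 further: potency means the concentration at half of the fitted maximal effect; plate controls were uninhibited enzyme wells for no effect and no-enzyme background for full effect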
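Activity normalized between no-enzyme (basal) and enzyme-only wells. Conditions: 4 nM human enzyme, 400 uM fluorogenic substrate, citrate/phosphate pH 5.0 with Tween-20, 20 min room temperature, compounds up to 77 uM.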
GLA inh pH 4.5 = alpha-galactosidase A (human) inhibition, pH 4.5; P06280; purified enzyme, 4-MU-alpha-Gal fluorescence, pH 4.5; activity change, negative = inhibition, % at 105 µM; 230,000 tested, under 10 active;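 further: 0% = full activity with enzyme and -100% = basal without enzyme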
Target sequence (P06280 whole entry, looked up): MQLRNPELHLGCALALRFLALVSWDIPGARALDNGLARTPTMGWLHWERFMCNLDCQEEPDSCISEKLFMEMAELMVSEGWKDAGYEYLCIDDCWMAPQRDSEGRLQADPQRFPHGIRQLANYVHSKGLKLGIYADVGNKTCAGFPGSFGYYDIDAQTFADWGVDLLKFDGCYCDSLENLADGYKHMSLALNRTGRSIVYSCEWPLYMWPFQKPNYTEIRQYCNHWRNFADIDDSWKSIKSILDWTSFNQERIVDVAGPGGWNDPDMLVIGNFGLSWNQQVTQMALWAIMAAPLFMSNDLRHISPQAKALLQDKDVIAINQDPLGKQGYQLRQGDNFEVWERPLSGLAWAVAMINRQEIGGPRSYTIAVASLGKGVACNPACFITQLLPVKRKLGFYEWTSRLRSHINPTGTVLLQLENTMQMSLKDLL
GAA spleen mod = inhibits or activates alpha-glucosidase in human spleen homogenate | Potency, µM (top dose mostly 79.9 µM), for inactives: at the top dose activity change, negative = inhibition, actives largely listed as inhibitors | AID 2112 | human spleen homogenate, 4-MU-alpha-glucoside fluorescence | 0.006% of 240,000 active;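 further: potency means the concentration at half of the fitted maximal effect; 0% = enzyme with vehicle and -100% = no enzyme basal signal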
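Human spleen homogenate (1 ug) with 4-methylumbelliferyl-alpha-D-glucopyranoside (1 mM final) in 50 mM citrate/phosphate pH 5.0, 0.01% Tween-20; 40 min at 37 C. Stopped at pH 10; 4-MU fluorescence Ex 365/Em 440 nm; AC50 by Hill fit.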
N370S GC mod = inhibitors or activators of N370S glucocerebrosidase for Gaucher disease | 0.092% of 330,000 active | N370S GC spleen homogenate, 4MU-glucoside fluorescence | AID 2101 | Potency, µM (highest dose often 59.4 µM), for inactives: top-dose activity change, negative = inhibition, usual class: inhibitors;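 further: potency means the concentration at half of the fitted maximal effect; 0% = full enzyme activity and -100% = no enzyme basal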
Starred values were filed as active, the others as inactive; ? = inconclusive; . = no result shown; [ ] = remark or other dose. Rows were chosen to be rich in hits. Some 0.43% of all compounds tested hit in one or more screens of this group. The call rests on the fitted dose curve; in most records, active means well fitted curve in the direction sought with a large enough effect; inconclusive means small, poorly fitted or top-dose-only effect, or another doubt; inactive means no such curve, though single readings can be large; an effect the other way counts as inactive or inconclusive.

SMILES	aGal spleen mod	GAA glycogen	GAA inhib	GLA inh pH 4.5	GAA spleen mod	N370S GC mod
Cc1ccn2c(Nc3ccccc3)c(-c3ccccn3)nc2c1	2%	?	-12%	-4	4%	3%
O=C(O)C1C2CCC(C2)C1C(=O)N1CCCC1 (stereo not given)	.	5%[76.3 µM]	.	.	.	-12%
C=CCNC(=O)COC(=O)c1c2c(nc3ccccc13)CCC2	.	-16%	.	.	.	-1%
COc1ccc(NC(=S)N(CCCN2CCOCC2)Cc2cn(C)c3ccccc23)cc1	7%	-24%	-4%	8	-12%	0%
CC(=O)OCC(NC(=O)C(CCCCNC(=O)OCc1ccccc1)NC(=O)OC(C)(C)C)C1OC(n2cc(C)c(=O)[nH]c2=O)C(OC(C)=O)C1OC(C)=O (stereo not given)	-18%	.	.	.	-7%	-3%
C#CCn1c(=O)c2c(nc(/C=C/c3cccc(OC)c3)n2C)n(CCCO)c1=O	12%	.	.	.	4%	1%
O=C(NN=C1C2CC3CC(C2)CC1C3)c1cc(Cl)ccc1O	11%	13µM*	-3%	-1	4%	0%
COc1ccc(NC(=S)NNC(=O)c2cccnc2)cc1OC	7%	4µM*	-7%	2	-6%	-10%
N#CC(=C(/N)Sc1ccccc1N)/C(C#N)=C(/N)Sc1ccccc1N	-1%	.	.	-2	-3%	-19%
CSc1ccc(-c2nc3cccc(C)n3c2Nc2ccc(Cl)cc2)cc1	.	5.6µM*	.	.	.	.
O=S(=O)(Nc1cc(O)cc2cccnc12)c1ccc(Cl)s1	4%	.	.	.	7%	-5%
C=CC[C@@H]1[C@H](O)CC[C@@]2(C)[C@H]1CC[C@@H]1[C@@H]2CC[C@]2(C)C([C@H](C)CCCC(C)C)CC[C@@H]12 (stereo not given in full)	-9%	.	.	.	2%	-5%
CC(=O)Oc1ccc2c(=O)c(Oc3ccccc3)c(C)oc2c1OC(C)=O	-2%	3.5µM*	-1%	-8	-9%	7%
COc1cc(/C=N/N=C(N)N)ccc1OCc1ccc(Cl)cc1	9%	-6%	3%	0	2%	7.9µM*
COc1cccc(/C=N/Nc2nc3ccccc3[nH]2)c1O	4%	?	.	-2	-3%	-18%
CC1C(=O)NN=C1C(=O)N/N=C\C(Br)=C\c1ccccc1 (stereo not given)	-10%	25µM*	6%	0	-2%	-7%
O=C(c1ccccc1)c1ccc(OCCOCCN2CCN(Cc3ccccc3)CC2)cc1	-11%	22%	4%	5	-7%	14µM*
Nc1ccccc1Nc1nc2ccccc2[nH]1	.	20µM*	.	.	.	2%
COc1cccc(NS(=O)(=O)c2ccc3[nH]cc(C(=O)N4CCCC4)c(=O)c3c2)c1	.	28µM*	.	.	.	.
CC(=O)Nc1cc(OC(C)=O)c2nonc2c1OC(C)=O	-10%	16µM*	-5%	2	-7%	-6%
Cn1ncc(N)c1C(=O)Nc1cccc(C(F)(F)F)c1	-2%	-7%	-4%	7	-1%	7%
CN1/C(=N\O)c2cccc3cccc1c23	7%	35µM*	3%	3	5%	-2%
Cc1ccccc1S(=O)c1ccccc1C(=O)O (stereo not given)	8%	-2%	.	-1	-2%	-2%
CCCCn1c(CN2CCN(c3cccc(Cl)c3)CC2)nc2c1c(=O)n(C)c(=O)n2C	35µM*	-1%	?	-20	-17%	-8%
Cc1ccc(N2C(=O)C(Cl)=C(Nc3c(C)n(C)n(-c4ccccc4)c3=O)C2=O)cc1	-20%	25µM*	-5%	1	-9%	-20%
SMILES	aGal spleen mod	GAA glycogen	GAA inhib	GLA inh pH 4.5	GAA spleen mod	N370S GC mod
CC[C@H](C)[C@H](NC(=O)[C@H](CCCNC(=N)N)NC(=O)[C@@H](NC(=O)[C@H](CCCNC(=N)N)NC(=O)[C@H](CCCCN)NC(=O)[C@H](CCCNC(=N)N)NC(=O)[C@@H](NC(=O)[C@H](CC(N)=O)NC(=O)[C@@H](N)CS)[C@@H](C)O)[C@@H](C)CC)C(=O)N[C@@H](CCC(N)=O)C(=O)N[C@@H](CCCNC(=N)N)C(=O)NCC(=O)N1CCC[C@H]1C(=O)NCC(=O)N[C@@H](CCCNC(=N)N)C(=O)N[C@@H](C)C(=O)N[C@@H](Cc1ccccc1)C(=O)N[C@H](C(=O)N[C@H](C(=O)N[C@H](C(=O)NCC(=O)N[C@@H](CCCCN)C(=O)O)[C@@H](C)CC)[C@@H](C)O)C(C)C	-3%	.	.	.	4%	-4%
Oc1ccc2ccccc2c1C1Nc2cccc3cccc(c23)N1	1%	10µM*	-4%	2	-1%	-22%
CCOc1ccc(NC(=S)N(CCc2c(C)[nH]c3ccc(C)cc23)Cc2ccncc2)cc1	2%	-14%	-11%	-18	3%	14µM*
Cc1cccnc1Nc1nc(-c2ccc(O)c(O)c2)cs1	0%	7.1µM*	?	0	-1%	-14%
O=C(N/N=C/C1CCCCC1)c1cc(Cl)ccc1O	-2%	35µM*	-18%	4	-5%	2%
Cn1cc([N+](=O)[O-])c(C(=O)N2CCCCCC2)n1	.	0%[76.3 µM]	.	.	.	-7%
Oc1c(Cl)cc(Cl)c2c1NCCC2	0%	14µM*	3%	-4	5%	-5%
Cc1ccc(Nc2nc3c([nH]2)c(=O)n(C)c(=O)n3C)cc1	13%	20µM*	8%	-5	-19%	9%
Cn1c(=O)n2n(c1=O)[C@H]1[C@H](O)[C@H]3O[C@@H]3/C(=N/OCc3ccccc3)[C@@H]1CC2	7%[17.5 µM]	.	.	.	2%[17.4 µM]	2%[12.8 µM]
C#CCOCCOCCOCCNc1nc(N2CCN(C(=O)CCCCCCCCCCNC(=O)Cn3cc(C[C@@H](C)O)nn3)CC2)nc(N2CCN(C(=O)CCCCCCCCCCNC(=O)Cn3cc(C[C@@H](C)O)nn3)CC2)n1	.	.	.	.	.	-27%
O=C(N/N=C/c1ccc(O)c(O)c1)N/N=C/c1ccc(O)c(O)c1	.	1.4µM*	.	.	.	7%
Cc1ccc(-c2nc3ccc(Br)cn3c2Nc2ccc3c(c2)OCO3)o1	.	-12%[76.3 µM]	.	.	.	.
COc1ccc(CCNC(=S)N2CCN(S(=O)(=O)c3ccccc3)CC2)cc1	.	.	.	.	.	-6%
CCc1nnc(N/N=C/c2cc(C)c(C)cc2C)n1N	.	8.9µM*	.	.	.	-4%
